Results filed as inconclusive are left out. Calls of active or inactive are those of the source. The call rests on the fitted dose curve; in most records, active means well fitted curve in the direction sought with a large enough effect; inconclusive means small, poorly fitted or top-dose-only effect, or another doubt; inactive means no such curve, though single readings can be large; an effect the other way counts as inactive or inconclusive.
What was measured:
[1] = P-glycoprotein substrates identified in KB-8-5-11 adenocarcinoma cell line, qHTS therapeutic library screen (AID 1346987); further: nearly all actives have a fitted effect of over 65% in size; on activity change, negative = cytotoxicity: series mostly up to about 44 µM
Outline: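 Compounds are pinned in dose-response onto KB-8-5-11 cells (500 cells/well, colchicine-free medium) and left 72 h at 37 degree C. CellTiter-Glo luminescence then yields AC50 values.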

[2] = test system: Zika virus NS2B-NS3 protease (unlinked complex); test: Primary screen GU Rhodamine qHTS for Zika virus inhibitors: Unlinked NS2B-NS3 protease assay (AID 1347159); further: nearly all actives have a fitted effect of over 60% in size
Outline: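 Buffer 10 mM Tris-HCl pH 8.0, 0.01% Tween 20. Unlinked protease 25 nM; compound preincubation 15 min, RT, protected from light. Substrate Rhod110, 1.5 microM; ~15% conversion in 15 min.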

[3] = test system: Zika virus NS2B-NS3 protease (linked construct); test: Primary screen NINDS Rhodamine qHTS for Zika virus inhibitors (AID 1347160); further: nearly all actives have a fitted effect of over 55% in size
Outline: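 Aprotinin served as in-plate control. Conditions: 25 nM linked NS2B-NS3, pH 8.0 Tris buffer, titrated compounds, 15 min preincubation and 15 min reaction with 1.5 microM Rhod110 substrate at room temperature.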
On the % scale 0 is the no-effect control and ±100 the full control effect.

C[C@@H]1C[C@@H](O)[C@@]2(CO)C(CO)=CCC[C@@H]2[C@@]12C[C@@H](c1ccoc1)OC2=O
inactive: Potency [1] | Potency [2] | Potency [3]

CC(C)=CCC[C@](C)(O[C@@H]1O[C@H](CO)[C@@H](O)[C@H](O)[C@H]1O)[C@H]1CC[C@]2(C)[C@@H]1[C@H](O)CC1[C@@]3(C)CC[C@H](O)C(C)(C)C3[C@@H](O[C@@H]3O[C@H](CO)[C@@H](O)[C@H](O)[C@H]3O[C@@H]3O[C@@H](C)[C@H](O)[C@@H](O)[C@H]3O)C[C@]12C (some centres not stated)
inactive: outcome [1] inactive [at 9.29 µM] | Potency [2] | Potency [3]

C=C1C(OC(C)=O)CCC2(C)CCC(C(C)(C)O)CC12 (configuration not stated)
inactive: Potency [1] | Potency [2] | Potency [3]

OC[C@H]1O[C@@H](O[C@H]2[C@H](O)[C@@H](CO)O[C@@H](OCc3ccccc3)[C@@H]2O[C@@H]2OC[C@](O)(CO)[C@H]2O)[C@H](O)[C@@H](O)[C@@H]1O
inactive: Potency [1] | Potency [2] | Potency [3]

CC(C)(O)c1ccc2c(c1)C(=O)C[C@H]1[C@](C)(C(=O)O)CCC[C@]21C
inactive: Potency [1] | Potency [2] | Potency [3]

O=C(/C=C/c1ccc(O)cc1)OCC1OC(O)C(OC2OC(CO)C(O)C(O)C2O)C(O)C1O (configuration not stated)
inactive: Potency [1] | Potency [2] | Potency [3]

CC1(C(=O)O)CCCC2(C)C3CCC4CC3(CCC12)CC4C(=O)O (configuration not stated)
inactive: Potency [1] | Potency [2] | Potency [3]

CC(=O)NCC1CN(c2ccc(-c3ccc(CNCc4cn[nH]n4)cc3)c(F)c2)C(=O)O1 (configuration not stated)
inactive: Potency [1] | Potency [2] | Potency [3]

O=C(C[C@@H]1C(C(=O)O)=CO[C@@H](O[C@@H]2O[C@H](CO)[C@@H](O)[C@H](O)[C@H]2O)/C1=C\CO)OCCc1ccc(O)c(O)c1
inactive: Potency [1] | Potency [2] | Potency [3]

C[C@@H]1C(=O)O[C@H](C)[C@H]1C[C@@H](O)[C@](C)(O)[C@H]1CC[C@@]2(O)C3=CC(=O)[C@@H]4C[C@@H](O)[C@@H](O)C[C@]4(C)C3CC[C@]12C (some centres not stated)
inactive: Potency [1] | Potency [2] | Potency [3]

C=C1CCC(OC(C)=O)C2(C)CC3OC(=O)C(C)=C3CC12 (configuration not stated)
inactive: Potency [1] | Potency [2] | Potency [3]

CC1(C)CC(NC(=O)C(=O)Nc2ccc(Cl)cc2)CC(C)(C)N1
inactive: Potency [1] | Potency [2] | Potency [3]

CC(C)(OC1OC(CO)C(O)C(O)C1O)C1CCC(O)(CO)C2CC(=O)C(C)(O)C2C1 (configuration not stated)
inactive: Potency [1] | Potency [2] | Potency [3]

Oc1ccc2c(-c3c(-c4ccccn4)nn4c3CCC4)ccnc2c1
inactive: Potency [1] | Potency [2] | Potency [3]

c1ccc2c(Nc3nnc(-c4ccncc4)s3)cccc2c1
inactive: Potency [1] | Potency [2] | Potency [3]

COc1cc(C(CO)CO[C@@H]2O[C@H](CO)[C@@H](O)[C@H](O)[C@H]2O)ccc1O (some centres not stated)
inactive: Potency [1] | Potency [2] | Potency [3]

O=C(O)c1cc(C(F)(F)F)ccc1N1CC[C@H](OCc2ccccn2)C1
inactive: Potency [1] | Potency [2] | Potency [3]

Cc1occc1C(=O)n1ccnc1
inactive: Potency [1] | Potency [2] | Potency [3]

OC[C@@]1(O)CO[C@H](OC[C@H]2O[C@@H](OC(CCCCc3ccc(O)cc3)CCc3ccc(O)cc3)[C@H](O)[C@@H](O)[C@@H]2O)[C@@H]1O (some centres not stated)
inactive: Potency [1] | Potency [2] | Potency [3]

CCCCOc1nc(N)c2c(n1)N(Cc1cccc(CN3CCCC3)c1)CC(=O)N2
inactive: Potency [1] | Potency [2] | Potency [3]

CNc1nc(Cc2ccccc2)nc2c1CCNC[C@@H]2C
inactive: Potency [1] | Potency [2] | Potency [3]

CC1(C)CC[C@]2(C(=O)O[C@@H]3O[C@H](CO)[C@@H](O)[C@H](O)[C@H]3O)CC[C@]3(C)C(=CCC4[C@@]5(C)CC[C@H](O[C@H]6O[C@H](CO)[C@@H](O)[C@H](O[C@@H]7O[C@H](CO)[C@@H](O)[C@H](O)[C@H]7O)[C@H]6O)C(C)(C)C5CC[C@]43C)[C@@H]2C1 (some centres not stated)
inactive: activity change, negative = cytotoxicity [1] 4.26% [at 9.29 µM] | Potency [2] | Potency [3]

CC(=O)OCC1OC(OC2COC(OC3COC(OC4C(OC5C(CO)OC(OC6CCC7(C)C(CCC8(C)C7CC=C7C9CC(C)(C)CCC9(C(=O)OC9OC(CO)C(O)C(O)C9OC9OCC(OC%10OCC(O)(CO)C%10O)C(O)C9O)C(O)CC78C)C6(C)C)C(O)C5O)OCC(O)C4O)C(O)C3O)C(O)C2O)C(OC(=O)/C=C/c2ccccc2)C(O)C1OC(C)=O (configuration not stated)
inactive: activity change, negative = cytotoxicity [1] 0.531% [at 5.11 µM] | activity change, negative = inhibition [2] 8.67% [at 19.1 µM] | Potency [3]

OCC1OC(Oc2cc(O)cc(/C=C/c3ccc(OC4OC(CO)C(O)C(O)C4O)cc3O)c2)C(O)C(O)C1O (configuration not stated)
inactive: Potency [1] | Potency [2] | Potency [3]
